Compounds without any hit were thinned out: in the full panel of roughly 83,000, 20% have a hit.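 Method: cells in 96-well plates; compound added at one concentration; 48 h incubation; percent growth measured; values under 10 scored active.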 Calls of active or inactive are those of the source.
Assays:
Assay in all cases: NCI-60 one-dose screen, 48 h (100 = growth as untreated, 0 = no growth, -100 = all killed)
[1] = tested on: NCI-H226 lung; settings: 10 µM
[2] = tested on: HOP-62 NSCLC; settings: 10 µM unless noted
[3] = tested on: NCI-H460 lung; settings: 10 µM unless noted
[4] = tested on: HOP-92 NSCLC; settings: 10 µM unless noted
[5] = tested on: NCI-H522 lung; settings: 10 µM
[6] = tested on: A549/ATCC NSCLC; settings: 10 µM unless noted
[7] = tested on: 786-0 renal; settings: 10 µM unless noted
[8] = tested on: COLO 205 colon; settings: 10 µM unless noted
[9] = tested on: NCI-H322M lung; settings: 10 µM unless noted

Measured: growth

O=[N+]([O-])c1ccc(O)c2ncccc12
inactive: [1] 81.1% | [2] 50.9% | [3] 23.2% | [4] 67.4% | [5] 51.6% | [6] 46.6% | [7] 66.5%

N#CCCN1CCN(CCC#N)C1=S
inactive: [1] 112% | [2] 108% | [3] 103% | [7] 105% | [8] 105%

C(=C\c1ccccc1)/CN1CCN(C(c2ccccc2)c2ccccc2)CC1
inactive: [1] 86.3% | [2] 99.6% | [3] 96.5% | [4] 62.5% | [5] 93.5% | [6] 88.7% | [7] 95.3% | [8] 101%

Cl.Fc1c[c-]c(-c2ccccn2)c(F)c1.[Pt].c1ccc([PH+](CC[PH+](c2ccccc2)c2ccccc2)c2ccccc2)cc1
active: [9] -98.8% | [2] -65.8% | [3] -75.3% | [4] -77.4% | [5] -58.4% | [6] -52.9% | [7] -79.4%

O=C(O)CCN1CCN(c2cccc(Cl)c2)CC1
inactive: [1] 104% | [2] 97% | [3] 106% | [4] 110% | [5] 127% | [6] 95.9% | [7] 104% | [8] 111%

COc1ccc(OC)c2ncccc12
inactive: [1] 95.8% | [3] 108% | [4] 72.2% | [5] 84% | [6] 108% | [7] 102% | [8] 106%

Cc1nc2cc(Nc3nc(Nc4ccc(F)cc4)nc(N4CCN(C)CC4)n3)ccc2n1Cc1ccccc1
active: [3] 3.42% | [4] 2.5% | [5] -55.1% | [6] 7.21% | [7] -83.1% | [8] -55.5%
inactive: [1] 65% | [2] 58.2%

COc1ccc(-c2c3c(N)c4c(nc3nc3c2c(C)nn3-c2ccccc2)CCCC4)cc1
inactive: [1] 86.9% | [2] 89.3% | [3] 73.8% | [4] 28.9% | [5] 60.6% | [7] 70.8% | [8] 73.4%

COc1ccc(OC)c(/C=C2\Oc3cc(O)ccc3C2=O)c1
inactive: [9] 92.6% | [2] 101% | [3] 91.6% | [4] 98.2% | [5] 77.6% | [6] 98.8% | [7] 89.5%

O=C1CCC(N2C(=O)c3cccc(NCCOCCOCCNC(=O)c4cc5c(o4)C(=O)c4ccccc4C5=O)c3C2=O)C(=O)N1 (stereo not given)
inactive: [4] 60.4% | [7] 17.8%
active: [9] -76.6% | [2] -58.2% | [3] -81.3% | [5] -55% | [6] -30.2%

O=C1C(Br)=C(c2ccccc2)C(=O)C(Br)=C1c1ccccc1
active: [5] -61%
inactive: [1] 95.1% | [2] 111% | [3] 99.5% | [4] 92.1% | [6] 87.6% | [7] 95.7% | [8] 90.9%

COc1nc2c(cc1S(=O)(=O)c1ccccc1)CCc1c-2cnn1-c1ccccc1
inactive: [1] 87.2% | [2] 81.3% | [3] 77.5% | [4] 22.1% | [5] 47.9% | [6] 57.7% | [7] 76.5% | [8] 96.3%

Cc1ccc(-c2c3c(N)c4c(nc3nc3c2c(C)nn3-c2ccccc2)CCCC4)cc1
inactive: [1] 91.8% | [2] 106% | [3] 101% | [4] 81.6% | [5] 91.6% | [6] 93.3% | [7] 91.6% | [8] 92.3%

COC1(OC)C2(Cl)C=C(c3ccccc3)C1(Cl)C(Cl)=C2Cl (stereo not given)
inactive: [1] 102% | [2] 93.9% | [3] 113% | [4] 77.7% | [5] 80.9% | [6] 99.8% | [7] 103% | [8] 108%

CN1CCN(CCCn2c3c(sc4ncccc43)c(=O)n3nnc(-c4ccccc4)c23)CC1
active: [2] -75.8% | [3] -70.7% | [5] -73.5% | [6] -74.7%
inactive: [1] 96.2% | [4] 59.6% | [7] 95.4% | [8] 63.6%

Cc1cc[n+](CCc2ccccc2)cc1
inactive: [1] 102% | [6] 89.4%

FC(F)(F)c1cc(CNc2nc(Cl)ncc2Br)cc(C(F)(F)F)c1
inactive: [1] 93.9% | [2] 90.5% | [3] 95.6% | [4] 71% | [5] 62.3% | [6] 83% | [7] 84.6% | [8] 103%

CC(=O)N(CC(O)CO)c1c(I)c(C(=O)NCCO)c(I)c(C(=O)NCC(O)CO)c1I (stereo not given)
inactive: [1] 98.7% | [2] 99.2% | [3] 111% | [5] 97.8% | [6] 100% | [7] 91% | [8] 105%

CCCCCCCCCCCCSC1=CC(=O)C=CC1=O
inactive: [1] 91.5% | [2] 82.2% | [3] 105% | [4] 24.3% | [6] 92.3% | [7] 98.7% | [8] 107%
active: [5] -81.2%

O/N=C/c1cccs1
inactive: [1] 107% | [2] 94.3% | [3] 108% | [4] 94% | [5] 106% | [7] 102% | [8] 119%

Cc1ccc(S(=O)(=O)N(c2ccc(Cl)cc2)c2ccc(Br)cc2C(=O)O)cc1
inactive: [1] 97.7% | [2] 105% | [3] 107% | [5] 102% | [6] 105% | [7] 114% | [8] 116%

COc1ccc(/C=C(\C#N)c2ccc(OC)cc2)cc1
inactive: [1] 82.7% | [3] 50.9% | [6] 54.3% | [7] 90.1% | [8] 78.7%

O=C(C[Si](CC(=O)c1cccc(C(F)(F)F)c1)CC(=O)c1cccc(C(F)(F)F)c1)c1cccc(C(F)(F)F)c1
inactive: [1] 82.9% | [5] 68.7% | [6] 49% | [7] 75.8% | [8] 98.4%
active: [3] 8.35% | [4] -27.9%

COc1cccc(OC(=O)c2ccccc2)c1OC(=O)c1ccccc1
inactive: [1] 109% | [3] 81.6% | [4] 40% | [6] 78% | [7] 101% | [8] 108%

O=[N+]([O-])c1cc2c(cc1Br)C1C(C3C2C(Cl)(Cl)C(Cl)=C(Cl)C3(Cl)Cl)C(Cl)(Cl)C(Cl)=C(Cl)C1(Cl)Cl (stereo not given)
inactive: [1] 86.7% | [2] 92.2% | [3] 107% | [4] 100% | [5] 83.1% | [6] 95.7% | [7] 89.9% | [8] 110%

Cc1nc2cc(Nc3nc(Cl)nc(Nc4ccc(F)cc4)n3)ccc2n1Cc1ccccc1
active: [5] -69.8%
inactive: [1] 80.5% | [3] 88% | [4] 50.7% | [6] 86.7% | [7] 33%

Cn1c2c(cc(S(=O)(=O)c3ccccc3)c1=O)CCc1c-2cnn1-c1cccc(Cl)c1
inactive: [1] 84.6% | [2] 94.7% | [3] 101% | [4] 44.8% | [7] 92.1%
active: [5] -81.2%

CCSc1nnc2c3cc(Br)ccc3n(C)c2n1
inactive: [1] 93.6% | [2] 82.7% | [3] 102% | [5] 99.5% | [6] 102% | [7] 102% | [8] 102%

COc1cc2nc(N3CCC[C@H](NC4=CC(=O)c5ccccc5C4=O)C3)nc(N)c2cc1OC
inactive: [1] 107% | [2] 64% | [4] 75.8% | [5] 74.4%
active: [3] -65.7% | [6] -80.6% | [7] -92.7% | [8] -79.6%

O=C(NC1CC1)c1cc2n(n1)CC(c1ccccc1)N2 (stereo not given)
inactive: [9] 99% | [2] 102% | [3] 100% | [4] 85.3% | [5] 91.1% | [6] 99.6% | [7] 101%

C=C(C)COC(=O)c1ccccc1C(=O)OCC1(C)CO1 (stereo not given)
inactive: [1] 102% | [2] 102% | [3] 108% | [6] 94.8% | [7] 105%

COc1ncc(F)c(OC)n1
inactive: [1] 101% | [2] 94.3% | [3] 108% | [4] 87% | [5] 97.5% | [6] 99.8% | [7] 102% | [8] 110%

CCC12CCC3c4ccc(O)cc4CCC3C1CC(O)C2O (stereo not given)
inactive: [9] 102% | [2] 83.2% | [3] 88% | [4] 72.3% | [5] 37.4% | [6] 61.7% | [7] 92.5%

Source: PubChem BioAssay (NCI)
